The nature of assay [1]: Cellular Toxicity (caspase-3) Jurkat (AID 655).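 Note: cells exposed to compound for 16 h at 37 °C before reading.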 The note with it: Jurkat caspase-3 activation, luminescence, DMSO = 0%, tamoxifen = 100%; at 92.2 µM (top of the series). In outline:
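5000 Jurkat cells/well; compound 16 hr, 37 °C; Caspase-Glo 3/7 added, 20 min RT; luminescence read. Norm: DMSO = 0%, tamoxifen 100 uM = 100%. AC50, Hill model.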

Assay [2] in a line: Cellular Toxicity (caspase-3) HUV-EC-C (AID 656). The essentials:
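qHTS; HUV-EC-C, 1000 cells/well; 5 hr settle, 16 hr cmpd, 37°C; Caspase-Glo 3/7, 20 min RT; luminescence. Norm: DMSO = 0%, tamoxifen 100 uM = 100%. Hill-fit AC50.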

A short description of assay [3]: Cellular Toxicity (caspase-3) SHSY5Y (AID 657).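 Note: cells exposed to compound for 16 hours at 37 °C.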 The essentials:
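qHTS, SH-SY5Y, 1500 cells/well, 5 h pre-incubation 37 °C; compound 16 h 37 °C; Caspase-Glo 3/7 1 h RT; luminescence. Norm.: DMSO = 0, 10 uM staurosporine = 100%. Hill fit → AC50.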

Assay [4] can be described thus: Cellular Toxicity (caspase-3) BJ (AID 658).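 Note: 0% = DMSO basal and 100% = 10 µM staurosporine.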 The essentials: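 Readout: Caspase-Glo 3/7 luminescence increase in BJ cells after 16 hr treatment at 37 °C. Staurosporine and tamoxifen served as positive controls; AC50 values came from Hill modelling of data normalized to DMSO and 10 uM staurosporine.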
Assay [5] in a line: Cellular Toxicity (caspase-3) MRC-5 (AID 659).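 Note: 0% = DMSO basal and 100% = 10 µM staurosporine.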 In outline: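 Concentration-dependent caspase 3/7 activation is measured in human normal lung fibroblasts (MRC-5) following 16-hour treatment. AC50 values come from standard Hill-equation modeling of luminescence normalized to DMSO and 10 uM staurosporine.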
Assay [6] can be described thus: Cellular Toxicity (caspase-3) Mesangial (AID 660).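 Note: combined caspase 3 and 7 activity read by Caspase-Glo luminescence; cells exposed to compound for 16 h before the caspase read.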 The essentials:
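Concentration-response qHTS: compound-induced rise in caspase 3/7 luminescence in human mesangial cells after 16 h, normalized to DMSO and 100 uM tamoxifen controls.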

Assay [7] in a line: Cellular Toxicity (caspase-3) SK-N-SH (AID 661).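 Note: 0% = DMSO basal and 100% = 10 µM staurosporine.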 In outline:
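Caspase 3/7 activation is measured as a luminescence increase from aminoluciferin released by substrate cleavage in SK-N-SH cells after 16 hr compound treatment; values are AC50 from concentration-response curves.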

A short description of assay [8]: Cellular Toxicity (caspase-3) H-4-II-E (AID 663).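 For caspase-3 activation: cells exposed to compound for 16 hr before readout.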 Note: potency is the fitted concentration of half-maximal effect. The note with it: Potency: caspase-3 activation. The essentials: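 Apoptosis induction is scored as increased luminescence from caspase 3/7 substrate cleavage in rat hepatoma H-4-II-E cells exposed to compound for 16 hr. Activity is scaled between DMSO and 100 uM tamoxifen.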
Assay [9] in a line: Cellular Toxicity (caspase-3) Hek293 (AID 664).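 Note: cells exposed to compound for 16 h at 37 °C before readout.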 In outline: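 Activation of caspase-3/7 is measured as increased luminescence from cleaved peptide-aminoluciferin substrate in HEK293 cells treated 16 hours at 37 °C. AC50 values come from Hill-equation fits of concentration-response data.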
A short description of assay [10]: Cellular Toxicity (caspase-3) N2a (AID 665).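 Note: compound exposure lasted 16 h at 37 °C before readout.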 The essentials: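 Plated mouse neuroblastoma N2a cells received titrated compounds for 16 h in complete medium. Caspase activity was then detected with a peptide-aminoluciferin luminescent reagent.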

SMILES strings stand for the structures. Values without a mark were called inactive. Results filed as inconclusive are left out. Calls of active or inactive are those of the source. Calls come from the whole dose curve; as a rule, active = well fitted curve in the direction sought with a large enough effect; inconclusive = small, poorly fitted or top-dose-only effect, or another doubt; inactive = no such curve, though single readings can be large; an effect the other way counts as inactive or inconclusive.

Regarding `COc1cc([C@H]2Oc3cc([C@H]4Oc5cc(O)cc(O)c5C(=O)[C@@H]4O)ccc3O[C@@H]2CO)ccc1O`, in [1], the caspase-3 activation was 7.36%. The result in assay [2], in assay [3], in assay [4], in assay [5], in [6] and in assay [7] was inactive. In addition, the molecule was called inactive in assay [9] and in [10]. In addition, the Potency in assay [8] was 31.6 µM (active).

Turning to `NC(=O)c1ccccc1O`, the caspase-3 activation in assay [1] was -0.838%. The molecule was called inactive in assay [2], in [3], in assay [4], in assay [5], in assay [6] and in assay [7]. Also, the result in [9] and in [10] was inactive. Besides, the Potency entry in assay [8] is “inactive”.

For the molecule `C=C[C@H]1CN2CC[C@H]1C[C@@H]2[C@@H](O)c1ccnc2ccc(OC)cc12`, the molecule was classed as inactive in assay [2], in assay [3], in [4], in assay [5], in assay [6] and in assay [7]. Besides, the outcome in [9] and in assay [10] was inactive. For the same molecule, the Potency entry in assay [8] is “inactive”.

Take `COc1ccc(C(=O)c2ccccc2)c(O)c1`: the caspase-3 activation in assay [1] is 25.4%. The molecule was classed as inactive in assay [2], in [3], in [4], in [5], in assay [6] and in assay [7]. Besides, the call in assay [9] and in assay [10] was inactive. The Potency entry in [8] was “inactive”.

For the molecule `COc1ccc(C(Cl)=C(c2ccc(OC)cc2)c2ccc(OC)cc2)cc1`, in assay [1], the caspase-3 activation was 2.72%. Besides, the molecule was called inactive in assay [2], in [3], in assay [4], in [5], in assay [6] and in assay [7]. For the same molecule, the outcome in assay [9] and in assay [10] was inactive. Also, in [8], the Potency result was “inactive”.

As to `CCCCC(CC)COC(=O)c1ccc(N(C)C)cc1` (configuration not stated), the caspase-3 activation in [1] is 1.94%. Further, the molecule was called inactive in assay [2], in assay [3], in [4], in assay [5], in [6] and in assay [7]. Further, the result in assay [9] and in [10] was inactive. In addition, the Potency result in assay [8] is “inactive”.

`Oc1c(Cl)cc(Cl)c(Cl)c1Cc1c(O)c(Cl)cc(Cl)c1Cl`: the result in assay [2], in assay [3], in assay [4], in assay [5], in assay [6] and in assay [7] was inactive. Moreover, the molecule was called inactive in assay [9] and in [10]. The Potency result in assay [8] was “inactive”.

As for `CCCN(CCC)S(=O)(=O)c1ccc(C(=O)O)cc1`, the caspase-3 activation in [1] is 1.65%. Also, the outcome in assay [2], in assay [3], in assay [4], in assay [5], in assay [6] and in [7] was inactive. In addition, the outcome in [9] and in [10] was inactive. Besides, the Potency result in assay [8] was “inactive”.

Regarding `OC[C@H]1O[C@@H]2O[C@H]3[C@H](O)[C@@H](O)[C@@H](O[C@H]4[C@H](O)[C@@H](O)[C@@H](O[C@H]5[C@H](O)[C@@H](O)[C@@H](O[C@H]6[C@H](O)[C@@H](O)[C@@H](O[C@H]7[C@H](O)[C@@H](O)[C@@H](O[C@H]8[C@H](O)[C@@H](O)[C@@H](O[C@H]1[C@H](O)[C@H]2O)O[C@@H]8CO)O[C@@H]7CO)O[C@@H]6CO)O[C@@H]5CO)O[C@@H]4CO)O[C@@H]3CO`, the caspase-3 activation in assay [1] was 1.07%. Besides, the molecule was classed as inactive in [2], in assay [3], in [4], in assay [5], in [6] and in assay [7]. For the same molecule, the result in [9] and in [10] was inactive. In [8], the Potency entry was “inactive”.

Consider `Oc1ccc(Cl)cc1Cc1cc(Cl)ccc1O`, for which the caspase-3 activation in assay [1] was 86% (active). Besides, the outcome in assay [2], in [3], in [4], in assay [5], in [6] and in assay [7] was inactive. In assay [10], the outcome was inactive. The Potency entry in [8] is “inactive”.

`CCOc1ccccc1C(N)=O`: in [1], the caspase-3 activation was -0.33%. Moreover, the call in assay [2], in assay [3], in [4], in assay [5], in [6] and in assay [7] was inactive. Besides, the call in assay [9] and in assay [10] was inactive. The Potency result in assay [8] is “inactive”.

For the molecule `O=C(O)c1ccc(S(=O)(=O)N(Cl)Cl)cc1`, the caspase-3 activation in assay [1] is 0.943%. Besides, the molecule was called inactive in assay [2], in assay [3], in [4], in assay [5], in assay [6] and in assay [7]. The outcome in assay [9] and in assay [10] was inactive. In addition, in assay [8], the Potency result is “inactive”.

As to `CCOc1ccc(NC(C)=O)cc1`, the caspase-3 activation in assay [1] was -0.173%. Moreover, the outcome in assay [2], in assay [3], in assay [4], in assay [5], in [6] and in assay [7] was inactive. The outcome in assay [9] and in assay [10] was inactive. Moreover, in assay [8], the Potency entry was “inactive”.

As for `NCCNc1cccc2ccccc12`, the caspase-3 activation in assay [1] was 6.22%. In addition, the outcome in [2], in assay [3], in [4], in assay [5], in assay [6] and in assay [7] was inactive. Besides, the result in assay [9] and in assay [10] was inactive. Further, the Potency result in [8] is “inactive”.

Consider `C/C=C/c1ccc(O)c(OC)c1`, for which the caspase-3 activation in [1] is 1.5%. In addition, the molecule was classed as inactive in [2], in assay [3], in assay [4], in assay [5], in assay [6] and in assay [7]. For the same molecule, the molecule was classed as inactive in assay [9] and in [10]. Further, the Potency entry in [8] is “inactive”.

The record behind these values is PubChem BioAssay (NCATS).
